# Assay outcomes from PubChem BioAssay.
# This is a sample that favours compounds with a hit; in the whole collection about 2.4% have one here.
# MBD2 DNA inh: blocks human MBD2 binding to methylated DNA | 370,000 compounds, 0.31% hits | TR-FRET, MBD2 binding to methylated oligonucleotide | inhibition, % at 4.4 µM | Q9UBB5; in the data active = inhibition above about 13%
# Target sequence (Q9UBB5 whole entry, looked up): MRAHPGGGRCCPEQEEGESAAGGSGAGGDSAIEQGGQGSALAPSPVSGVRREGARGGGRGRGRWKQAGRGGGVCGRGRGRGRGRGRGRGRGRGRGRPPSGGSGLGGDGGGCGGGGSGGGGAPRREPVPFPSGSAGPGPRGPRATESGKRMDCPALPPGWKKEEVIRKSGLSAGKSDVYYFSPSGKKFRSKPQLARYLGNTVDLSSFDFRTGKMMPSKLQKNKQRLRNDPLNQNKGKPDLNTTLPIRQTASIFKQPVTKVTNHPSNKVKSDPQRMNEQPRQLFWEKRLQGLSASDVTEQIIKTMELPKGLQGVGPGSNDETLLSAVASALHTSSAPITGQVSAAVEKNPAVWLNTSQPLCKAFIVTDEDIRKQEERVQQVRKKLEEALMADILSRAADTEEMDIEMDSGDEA
# UHRF1 MBD2 ctr: blocks human UHRF1 binding to methylated DNA | UHRF1 binding to methylated oligo, TR-FRET | Q96T88 | 370,000 compounds, 0.75% hits | inhibition, % at 4.4 µM;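 also: UHRF1 SRA domain binding a hemimethylated CpG hairpin DNA probe; 0% = median of test compound wells and 100% = reference inhibitor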
# LEDGF integ inh: blocks HIV-1 LEDGF/p75-dependent DNA integration | TR-FRET IN-LEDGF/p75 DNA integration, Eu/Cy5 | inhibition, % at 3.7 µM | 370,000 compounds, 0.64% hits | AID 743269;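 active = inhibition above the screen-wide mean plus 3 SD, cut at about 13% in these data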;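 also: signal is the Cy5 over europium emission ratio at 671 and 618 nm; 0% = plate median of compound wells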
# PLC-beta3 inh: PLC-beta3 (human) inhibition, primary screen; inhibition, % at 12.2 µM; 370,000 compounds, 0.18% hits; Purified PLC-beta3, fluorogenic substrate, fluorescence; AID 720704; Q01970; in the data active = inhibition above about 11%;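 also: 0% = median of compound wells on plate and 100% = full blocker control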
# PLCg1 inh: blocks human PLC-gamma1 enzyme activity; P19174; purified PLC-gamma1, fluorogenic substrate, fluorescence; inhibition, % at 12.2 µM; 370,000 compounds, 0.84% hits; in the data active = inhibition above about 9.5%
# UHRF1 ctr MBD2: UHRF1 methyl-oligo binding inhibition as MBD2 counter-screen | AID 720530 | 1,000 compounds, 25% hits | inhibition, % at 4.4 µM | UHRF1 binding to methylated oligonucleotide, TR-FRET | shares compounds with MBD2 DNA inh;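 also: UHRF1 SRA domain binding a labeled hemimethylated CpG hairpin DNA; 0% = vehicle only and 100% = reference inhibitor with vehicle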
# MBD2 DBD conf: confirmation of human MBD2-DBD methylated oligonucleotide binding inhibitors; TR-FRET MBD2-DBD binding to methylated oligonucleotide; 1,000 compounds, 26% hits; inhibition, % at 4.4 µM; shares compounds with MBD2 DNA inh; in the data active = inhibition above about 14%
# Active calls of the source: *; i = inactive; · = not tested or not shown. Rule as the data show it, unless noted: active = inhibition above about 21%; inactive = the rest.
SMILES,MBD2 DNA inh,UHRF1 MBD2 ctr,LEDGF integ inh,PLC-beta3 inh,PLCg1 inh,UHRF1 ctr MBD2,MBD2 DBD conf
O=C(c1ccccc1)N1CCC(Oc2cccnc2)CC1,1,0,-2,0,1,·,·
O=c1[nH]c2cc3c(cc2cc1CN(Cc1cccs1)Cc1nnnn1Cc1ccco1)OCCO3,-2,-3,12,i,i,·,·
Cc1ccc(C(=O)CC(C(=O)O)n2cncn2)cc1 (stereo not drawn),41*,3,2,-13,6,5,1
O=C(C[n+]1ccccc1)N/N=C/c1ccccc1[N+](=O)[O-],0,-1,3,6,2,·,·
COC(=O)[C@@]1(C(C)C)N=C(c2cc(OC)c(OC)c(OC)c2)[C@]2(O1)C(=O)N(Cc1cn(Cc3ccccc3)nn1)c1ccc(F)cc12,14*,16,-3,1,-1,12,6
CNc1c2cccc(C)c2nc2c(C(=O)NCCN(C)C)cccc12,91*,61*,8,-91,-71,55*,103*
N#Cc1cc(F)cc(OC[C@@H](O)CN2CCC(C(O)(c3ccccc3)c3ccccc3)CC2)c1,-3,-3,6,-11,2,·,·
CCOC(=O)c1c(NC(=O)C2CCCN(S(=O)(=O)c3ccccc3)C2)sc2c1CCCC2 (stereo not drawn),-6,-3,2,2,-1,·,·
Nn1c(SCC(=O)Nc2ccc(OCc3ccccc3)cc2)nnc1-c1cc(-c2ccccc2)n[nH]1,2,-3,2,3,5,·,·
O=C(NC1CC1)C1CCN(S(=O)(=O)c2ccc(Cl)c([N+](=O)[O-])c2)CC1,35*,5,-5,-13,7,7,3
Cc1ccccc1OCC(=O)NS(=O)(=O)c1ccc(Cl)cc1,14*,-2,0,-12,-4,3,2
CCCN1CCS(=O)(=O)N(Cc2cn(Cc3ccc(F)cc3)nn2)C(C(=O)OC)C1 (stereo not drawn),3,11,4,0,1,·,·
O=C(N=C1N(Cc2ccccc2)C[C@]2(C=C3CCCCC3n3c(=O)n(-c4ccccc4)c(=O)n32)N1C(=O)OCc1ccccc1)c1ccccc1 (stereo partly drawn),3,-1,-1,2,-1,·,·
O=C(NC1CCN(S(=O)(=O)c2cccc([N+](=O)[O-])c2)CC1)C1CCCCC1,3,1,3,1,2,·,·
C=CCN1C(=O)[C@@H](CC(=O)NCc2cccc3ccccc23)[C@]2(C(=O)OC)CCCCC=C12,2,-1,1,-3,-2,·,·
COc1cccc(NC(=O)CN(C)C(=O)c2cc3c(s2)CCC3)c1,27*,55*,9,-13,-10,30*,26*
COc1ccccc1OCC(O)CNCc1ccc2c(c1)OCO2 (stereo not drawn),18*,0,-1,-4,3,8,5
C[C@@H]1COC(=O)[C@@H](CC(=O)OC(C)(C)C)C/C=C\C[C@@H](CC(=O)N[C@@H](CO)Cc2ccccc2)C(=O)N1,-1,1,-1,0,2,·,·
O=C(CSCc1ccccc1)Nc1ccc(F)c(F)c1,16*,0,-1,4,1,8,5
O=C(c1cccc(I)c1)N1CCC(Oc2cccnc2)CC1,1,2,0,-1,2,·,·
Cc1ccc(C(=O)O)cc1-c1ccc(/C=C2/NC(=O)N(c3ccccc3)C2=O)o1,14*,43*,9,-257,-204,30*,11
CN1C2=N[C@@H](c3ccc4ccccc4c3)CC(=O)N2/C(=C\c2ccccc2)[C@H]1c1ccccc1,14*,28*,2,-22,-16,20,12
C[C@H]1CN([C@@H](C)CO)C(=O)Cc2cc(NC(=O)C3CC3)ccc2O[C@H]1CN(C)Cc1ccc(Oc2ccccc2)cc1,17*,2,-1,3,3,4,0
COc1ccc(OC)c(NC2c3ncccc3C(=O)N2Cc2ccco2)c1 (stereo not drawn),9,5,-1,-1,-3,·,·
Cc1cc(C)cc(C(=O)OCCN(C)C2CN(Cc3cn(Cc4cccc(F)c4)nn3)S(=O)(=O)C2)c1 (stereo not drawn),1,10,-2,2,2,·,·
CCOC(=O)N1CCN(S(=O)(=O)c2ccc(C(=O)Nc3nnc(C)o3)cc2)CC1,-1,3,-2,5,2,·,·
O=c1[nH]cnc2c1ncn2[C@H]1CC[C@@H](CO)O1,38*,23*,3,5,1,7,2
CCN(CC)CCN1C(=O)c2cccc3cc(N)cc(c23)C1=O,14*,-3,3,-198,-138,-1,8
